Experimental findings from PubChem BioAssay (NCATS) are described below.

The target in assay [1] is Lysosomal acid glucosylceramidase (Homo sapiens) (UniProt P04062). Put plainly: Glucocerebrosidase-p2 (AID 348; in the data active = potency below about 10 µM; also: potency is read from the fitted curve at half-maximal effect). As to conditions: purified GBA, blue fluorogenic substrate, 40 min. An outline of the steps: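 Compounds titrated from 0.6 nM upwards against 0.2 nM enzyme in pH 5.9 citric acid/KH2PO4, taurocholate, tween-20; blue fluorogenic substrate 80 uM, 40 min room temperature, stopped and read Ex 365/Em 440 for AC50.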
Chain of Lysosomal acid glucosylceramidase (Homo sapiens) (P04062 whole entry, looked up): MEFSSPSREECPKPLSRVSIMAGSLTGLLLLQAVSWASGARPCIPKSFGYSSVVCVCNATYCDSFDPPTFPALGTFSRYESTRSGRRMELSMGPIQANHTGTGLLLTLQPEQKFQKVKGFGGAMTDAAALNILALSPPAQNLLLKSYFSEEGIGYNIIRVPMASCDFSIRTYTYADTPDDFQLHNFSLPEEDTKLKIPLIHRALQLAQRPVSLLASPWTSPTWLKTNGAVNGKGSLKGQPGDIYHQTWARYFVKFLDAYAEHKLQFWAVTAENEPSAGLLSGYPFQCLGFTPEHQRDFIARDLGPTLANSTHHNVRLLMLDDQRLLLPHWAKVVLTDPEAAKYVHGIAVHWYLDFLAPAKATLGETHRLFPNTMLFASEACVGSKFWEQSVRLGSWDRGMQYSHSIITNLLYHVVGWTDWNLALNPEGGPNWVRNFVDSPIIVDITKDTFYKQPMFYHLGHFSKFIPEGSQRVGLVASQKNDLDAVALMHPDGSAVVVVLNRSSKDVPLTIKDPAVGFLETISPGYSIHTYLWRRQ

Assay [2] in a line: AP1 Signaling Pathway (AID 357; active = well fitted curve in either direction with a large enough effect, not every such curve was filed as active;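 also: ME-180 reporter cells stimulated with EGF at its EC50 level; % is scaled to controls: 0 for no effect and ±100 for the full control effect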). The following applies: ME-180 AP-1-bla reporter, EGF-induced, beta-lactamase ratio, 5 h; at 7.69 µM (top of the series) unless noted. An outline of the steps: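 Modulation of EGF-driven AP-1 transcription was assessed with a beta-lactamase reporter in ME-180 cells. Compound and EC50 EGF were co-incubated 5 hours at 37 °C before 2.5-hour CCF4 loading at room temperature and dual-emission reading.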

Assay [3] can be described thus: NFAT Signaling Pathway (AID 444; active = well fitted curve in either direction with a large enough effect, not every such curve was filed as active;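 also: carbachol stimulus at about its EC50 of 1 µM final; % is scaled to controls: 0 for no effect and ±100 for the full control effect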). The following applies: Jurkat NFAT-bla M1, carbachol, beta-lactamase ratio, 5 h; at 7.69 µM (top of the series) unless noted. An outline of the steps: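 Jurkat cells with NFAT-driven β-lactamase reporter and co-expressed M1 receptor, stimulated with carbachol (final 1 uM, ~EC50), compound titration, 5 h at 37 °C. CCF4 loaded 1 h at RT; 460/530 nm ratio gave %activity and AC50.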

The nature of assay [4]: Stat Signaling Pathway (AID 446; active = well fitted curve in either direction with a large enough effect, not every such curve was filed as active;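 also: ME-180 cervical cancer cells given 40 pM IL-6 alongside compound; SIE-controlled beta-lactamase reporter measured as 460/530 nm FRET emission ratio; % is scaled to controls: 0 for no effect and ±100 for the full control effect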). As to conditions: ME-180 SIE beta-lactamase reporter, IL-6 stimulated, 5 h; at 7.69 µM (top of the series) unless noted. Summed up: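 Screening format detects activators and inhibitors alike: ME-180 SIE-bla cells stimulated at 40 pM IL-6 for 5 hrs with compound, then dual-emission beta-lactamase read at 405 nm excitation.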
Assay [5] addresses Glucocorticoid receptor (Homo sapiens) (UniProt P04150). Put plainly: GR-GFP Redistribution (AID 450;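 active = compounds whose dose series gives a full or clear partial fitted curve of increased nuclear translocation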; also: potency is read from the fitted curve at half-maximal effect). The following applies: U2OS GR-GFP nuclear translocation, laser cytometry, 2 h.
For assay [6] the target is unchanged. Put plainly: GR-EFC Redistribution (AID 451; calls by dose curve; also: potency is read from the fitted curve at half-maximal effect). The following applies: CHO-K1 GR-EFC translocation, beta-gal luminescence, 2 h. An outline of the steps: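 CHO-K1 cells expressing nuclear EA and GR-ED fragments of b-gal; compounds titrated up to 46 uM final, 2 h at 37 C. GR nuclear translocation read as complemented b-gal luminescence after 1 h RT detection.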

The target of assay [7] is Mitogen-activated protein kinase 10 (Mus musculus) (UniProt Q61831). The assay can be described thus: JNK3 AlphaScreen Assay (AID 530; active = well fitted curve in either direction with a large enough effect, not every such curve was filed as active;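 also: kinase came from lysate of stimulated human HepG2 cells; signal reports phosphorylation of biotinylated GST-cJun 1-79 at Ser73 with 10 µM ATP; % is scaled to controls: 0 for no effect and ±100 for the full control effect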). As to conditions: JNK3 lysate, c-Jun phosphorylation; series mostly up to 57.1 µM. Summed up: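 qHTS format: compounds tested as titrations against IL-1beta/TNF-alpha-activated HepG2 lysate JNK3 with biotin-GST-cJun substrate and 10 uM ATP at room temperature. Loss of anti-phospho-cJun AlphaScreen signal indicates inhibition.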
(In general: Alpha assays give light when donor and acceptor beads are brought close together.)

Assay [8] concerns the target 3',5'-cyclic-AMP phosphodiesterase 4B (Homo sapiens) (UniProt Q07343). The assay can be described thus: qHTS Assay for Inhibitors of PDE-IV (AID 607; active = well fitted activation curve with a large enough effect in the main read-out, with a control signal flat, not every such curve was filed as active; also: % of control where 0% means no effect). As to conditions: HEK293 ACTOne CNG channel cells, membrane potential fluorescence; series mostly up to 22.9 µM. Summed up:
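The readout is membrane depolarisation from a cAMP-sensing CNG channel, detected with a potential dye at ex 535/em 590. Cells were HEK293-derived (endogenous PDE-IV) at 1000 cells/well, titrated up to 22.9 uM final.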
(In general: qHTS replaces the single test concentration by a dilution series.)

The target in assay [9] is Dual specificity protein kinase CLK4 (Homo sapiens) (UniProt Q9HAZ1). Put plainly: qHTS Assay for Inhibitors of CDC-like Kinase 4 (Kinase-Glo Assay) (AID 1770). Also: nearly all actives have a fitted effect of over 65% in size. Also: potency is read from the fitted curve at half-maximal effect. As to conditions: recombinant Clk4, Kinase-Glo ATP depletion luminescence; series mostly up to 66.7 µM. Summed up: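 25 nM Clk4 with 100 uM RS repeat peptide and 1 uM ATP (final) in Tris pH7.5, 10 mM MgCl2, 4.5 h at room temperature. Remaining ATP measured by Kinase-Glo luciferase luminescence.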
Chain of Dual specificity protein kinase CLK4 (Homo sapiens) (Q9HAZ1 whole entry, looked up): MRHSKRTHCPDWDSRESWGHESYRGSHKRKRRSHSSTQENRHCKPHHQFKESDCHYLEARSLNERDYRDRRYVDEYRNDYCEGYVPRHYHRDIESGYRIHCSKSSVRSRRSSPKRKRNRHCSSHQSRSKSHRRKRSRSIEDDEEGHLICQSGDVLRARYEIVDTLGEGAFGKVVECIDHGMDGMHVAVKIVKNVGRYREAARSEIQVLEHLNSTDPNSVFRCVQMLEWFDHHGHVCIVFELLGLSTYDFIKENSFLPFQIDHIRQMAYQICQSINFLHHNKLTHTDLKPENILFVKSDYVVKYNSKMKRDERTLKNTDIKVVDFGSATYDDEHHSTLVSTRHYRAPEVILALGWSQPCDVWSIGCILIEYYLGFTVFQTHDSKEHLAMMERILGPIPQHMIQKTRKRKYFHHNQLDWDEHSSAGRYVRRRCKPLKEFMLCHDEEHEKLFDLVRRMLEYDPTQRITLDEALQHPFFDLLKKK

The target is the same in assay [10]. Put plainly: qHTS Assay for Inhibitors of CDC-like Kinase 4 (ADP-FP Assay) (AID 1795). Also: % is scaled to controls: 0 for no effect and ±100 for the full control effect; nearly all actives have a fitted effect of over 60% in size. The following applies: Transcreener ADP fluorescence polarization; series mostly up to 50 µM. Summed up:
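Recombinant Clk4 (6.25 nM) phosphorylated 100 uM RS repeat peptide with 1 uM ATP in 25 mM Tris pH 7.5, 10 mM MgCl2, 0.5 mM EGTA, 2.5 mM DTT, 0.01% Triton X-100 for 1 h. ADP was detected by Transcreener ADP2 competitive fluorescence polarization after 30 min at room temperature.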

In assay [11] the target is Ubiquitin carboxyl-terminal hydrolase 1 (Homo sapiens) (UniProt O94782). Put plainly: Inhibitors of USP1/UAF1: Pilot qHTS (AID 504865).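 Also: rhodamine fluorescence freed from ubiquitin-rhodamine substrate followed over time; top concentration of the series differs between compounds; % is scaled to controls: 0 for no effect and ±100 for the full control effect; nearly all actives have a fitted effect of over 35% in size.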 The following applies: purified USP1/UAF1, Ub-rhodamine cleavage fluorescence; series mostly up to 54.9 µM. Summed up: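 USP1/UAF1 complex at 1 nM preincubated 15 min at room temperature with compound, then Ub-Rho substrate added at 150 nM final. Fluorescence (480/540 nm) read kinetically in 50 mM HEPES pH 7.8, 0.5 mM EDTA, 1 mM TCEP, 0.1 mg/ml BSA, 0.01% Tween-20.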
Chain of Ubiquitin carboxyl-terminal hydrolase 1 (Homo sapiens) (O94782 whole entry, looked up): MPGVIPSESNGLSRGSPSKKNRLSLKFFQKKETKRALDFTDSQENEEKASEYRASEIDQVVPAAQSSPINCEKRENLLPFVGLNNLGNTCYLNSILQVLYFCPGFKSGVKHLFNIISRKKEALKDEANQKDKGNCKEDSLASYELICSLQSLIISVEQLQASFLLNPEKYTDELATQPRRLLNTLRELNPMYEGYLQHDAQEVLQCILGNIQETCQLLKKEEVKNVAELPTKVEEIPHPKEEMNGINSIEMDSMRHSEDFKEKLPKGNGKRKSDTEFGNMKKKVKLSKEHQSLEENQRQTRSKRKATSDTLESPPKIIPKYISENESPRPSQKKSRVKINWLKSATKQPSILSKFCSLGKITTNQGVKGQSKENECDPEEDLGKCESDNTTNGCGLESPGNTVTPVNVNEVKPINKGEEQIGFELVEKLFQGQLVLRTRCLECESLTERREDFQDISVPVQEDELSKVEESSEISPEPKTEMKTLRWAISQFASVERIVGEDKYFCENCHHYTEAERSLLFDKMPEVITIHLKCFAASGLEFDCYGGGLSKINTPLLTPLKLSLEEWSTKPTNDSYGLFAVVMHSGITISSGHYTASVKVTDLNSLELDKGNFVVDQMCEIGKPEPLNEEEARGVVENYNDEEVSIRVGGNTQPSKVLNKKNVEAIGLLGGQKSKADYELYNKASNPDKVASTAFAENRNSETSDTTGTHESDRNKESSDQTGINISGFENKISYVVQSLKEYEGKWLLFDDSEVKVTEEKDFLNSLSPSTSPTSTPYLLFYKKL

Assay [12] is described as follows: Primary qHTS for small molecule stabilizers of the endoplasmic reticulum resident proteome: Secreted ER Calcium Modulated Protein (SERCaMP) assay (AID 1508630). Also: % is scaled to controls: 0 for no effect and ±100 for the full control effect. The following applies: SH-SY5Y GLuc-SERCaMP (Gaussia luciferase released on ER calcium loss) secretion, thapsigargin, luminescence; series mostly up to 38.4 µM. An outline of the steps: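 GLuc-SERCaMP-expressing SH-SY5Y cells, pretreated 16 h with compound, are challenged with thapsigargin to empty ER calcium stores; after 4 h, coelenterazine is added directly to the medium and luminescence is imaged.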

The target of assay [13] is Cytochrome P450 1A2 (Homo sapiens) (UniProt P05177). Put plainly: p450-cyp1a2 (AID 410; calls by dose curve; also: potency is read from the fitted curve at half-maximal effect;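 as to activity change, negative = inhibition: -100% = full effect of reference inhibitor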). As to conditions: recombinant CYP1A2, luciferin-ME demethylation, luminescence; series mostly up to 57 µM. An outline of the steps:
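Human CYP1A2 (20nM) demethylated Luciferin-ME at its Km (100uM) in 100mM KPO4. After 10 min compound preincubation, NADPH regeneration ran the reaction 60 min at room temperature. Luciferin was read by luminescence, normalized to 57 uM furafylline.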

Assay [14] has as its target Cytochrome P450 3A4 (Homo sapiens) (UniProt P08684). The assay can be described thus: qHTS Assay for Activators of Cytochrome P450 3A4 (AID 885). Also: nearly all actives have a fitted effect of over 65% in size. As to conditions: recombinant CYP3A4, Luciferin-PPXE luminescence, 60 min; series mostly up to 57.1 µM. An outline of the steps:
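Steps: enzyme/substrate mix dispensed; compound added, 10 min RT; NADPH regeneration solution added, 60 min RT; luciferin detection buffer stops reaction; 20 min later luminescence measured.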

For assay [15], the target named is Cytochrome P450 2D6 (Homo sapiens) (UniProt P10635). Put plainly: qHTS Assay for Inhibitors and Substrates of Cytochrome P450 2D6 (AID 891). Also: potency is read from the fitted curve at half-maximal effect; nearly all actives have a fitted effect of over 60% in size. As to conditions: recombinant CYP2D6, luciferin-ME EGE luminescence; series mostly up to 57.1 µM. An outline of the steps:
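Human CYP2D6 (5 nM) with 30 uM Luciferin-ME EGE (at Km) in 100 mM KPO4, compound preincubated 10 min, then NADPH regeneration system for 60 min at room temperature. Luciferin read by luminescence; normalized to 1.43 uM quinidine.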

Assay [16] deals with Dual specificity protein kinase CLK4 (Homo sapiens) (UniProt Q9HAZ1). Put plainly: qHTS Assay for Inhibitors of CDC-like Kinase 4 (ADP-Glo Assay) (AID 1771). Also: nearly all actives have a fitted effect of over 70% in size. Also: potency is read from the fitted curve at half-maximal effect. The following applies: recombinant CLK4, ADP-Glo luminescence; series mostly up to 80 µM. Summed up: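 Clk4 (25 nM) was incubated 1 hr at room temperature with 100 uM RS repeat peptide and 1 uM ATP in buffer with 2 mM MgCl2, 0.5 mM EGTA, 2.5 mM DTT. ADP formed was quantified by ADP-Glo luminescence.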

Assay [17] deals with Cytochrome P450 2C9 (Homo sapiens) (UniProt P11712). The assay can be described thus: qHTS Assay for Inhibitors and Substrates of Cytochrome P450 2C9 (AID 883). Also: % is scaled to controls: 0 for no effect and ±100 for the full control effect; nearly all actives have a fitted effect of over 60% in size. The following applies: recombinant CYP2C9, luciferin-H luminescence, 60 min; series mostly up to 57.1 µM. An outline of the steps:
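Signal: luciferase luminescence reporting luciferin produced by CYP2C9. Conditions: 10nM enzyme, Luciferin-H 100uM at KM, 25mM KPO4, 37C, 60 min NADPH-driven reaction. Reference: 57uM sulphaphenazole as 100% inhibition.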

Assay [18] deals with Cytochrome P450 3A4 (Homo sapiens) (UniProt P08684). Put plainly: qHTS Assay for Inhibitors and Substrates of Cytochrome P450 3A4 (AID 884). Also: potency is read from the fitted curve at half-maximal effect; nearly all actives have a fitted effect of over 50% in size. The following applies: recombinant CYP3A4, Luciferin-PPXE luminescence; series mostly up to 57.1 µM. Summed up: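 20 nM human CYP3A4 with 25 uM Luciferin-PPXE (at KM) in 200 mM KPO4, preincubated 10 min with compound; NADPH regeneration started a 60 min RT reaction. Luciferin detected by luminescence, normalized to 57 uM ketoconazole as full inhibition.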
Chain of Cytochrome P450 3A4 (Homo sapiens) (P08684 whole entry, looked up): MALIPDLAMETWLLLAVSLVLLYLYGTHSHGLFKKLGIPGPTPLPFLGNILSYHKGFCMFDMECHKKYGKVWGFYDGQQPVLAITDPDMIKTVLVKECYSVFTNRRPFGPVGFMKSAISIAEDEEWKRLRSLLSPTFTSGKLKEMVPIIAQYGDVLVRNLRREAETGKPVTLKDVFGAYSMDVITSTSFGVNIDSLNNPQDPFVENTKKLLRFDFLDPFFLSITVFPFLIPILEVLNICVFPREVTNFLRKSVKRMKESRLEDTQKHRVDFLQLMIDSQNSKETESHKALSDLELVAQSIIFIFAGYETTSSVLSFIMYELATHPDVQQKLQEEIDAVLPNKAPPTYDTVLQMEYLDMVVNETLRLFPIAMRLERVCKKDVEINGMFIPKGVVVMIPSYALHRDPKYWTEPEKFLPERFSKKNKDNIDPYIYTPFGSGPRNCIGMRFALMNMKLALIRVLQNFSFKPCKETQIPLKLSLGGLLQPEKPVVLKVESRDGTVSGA

A number with no mark means an inactive call. Inconclusive results are not listed. Activity calls are given as the source filed them. Unless noted, calls follow the shape of the dose curve; as a rule, active = well fitted curve in the direction sought with a large enough effect; inconclusive = small, poorly fitted or top-dose-only effect, or another doubt; inactive = no such curve, though single readings can be large; an effect the other way counts as inactive or inconclusive. Some results are limits rather than exact numbers.

Chain of Cytochrome P450 1A2 (Homo sapiens) (P05177 whole entry, looked up): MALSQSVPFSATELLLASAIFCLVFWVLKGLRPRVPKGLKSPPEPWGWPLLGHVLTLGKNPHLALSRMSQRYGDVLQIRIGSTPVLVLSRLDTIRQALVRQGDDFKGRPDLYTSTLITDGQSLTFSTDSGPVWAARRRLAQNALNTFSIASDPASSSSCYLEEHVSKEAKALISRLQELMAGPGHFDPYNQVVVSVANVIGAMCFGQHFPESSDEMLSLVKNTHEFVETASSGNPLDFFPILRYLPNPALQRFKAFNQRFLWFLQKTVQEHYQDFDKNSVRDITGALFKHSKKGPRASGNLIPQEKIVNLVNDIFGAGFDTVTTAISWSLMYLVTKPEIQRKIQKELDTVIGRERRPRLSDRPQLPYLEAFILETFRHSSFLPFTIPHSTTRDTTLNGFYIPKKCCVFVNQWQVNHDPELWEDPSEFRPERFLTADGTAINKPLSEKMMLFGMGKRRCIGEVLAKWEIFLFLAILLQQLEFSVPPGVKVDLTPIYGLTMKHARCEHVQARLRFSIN
Chain of Glucocorticoid receptor (Homo sapiens) (P04150 whole entry, looked up, the tested form may be a part): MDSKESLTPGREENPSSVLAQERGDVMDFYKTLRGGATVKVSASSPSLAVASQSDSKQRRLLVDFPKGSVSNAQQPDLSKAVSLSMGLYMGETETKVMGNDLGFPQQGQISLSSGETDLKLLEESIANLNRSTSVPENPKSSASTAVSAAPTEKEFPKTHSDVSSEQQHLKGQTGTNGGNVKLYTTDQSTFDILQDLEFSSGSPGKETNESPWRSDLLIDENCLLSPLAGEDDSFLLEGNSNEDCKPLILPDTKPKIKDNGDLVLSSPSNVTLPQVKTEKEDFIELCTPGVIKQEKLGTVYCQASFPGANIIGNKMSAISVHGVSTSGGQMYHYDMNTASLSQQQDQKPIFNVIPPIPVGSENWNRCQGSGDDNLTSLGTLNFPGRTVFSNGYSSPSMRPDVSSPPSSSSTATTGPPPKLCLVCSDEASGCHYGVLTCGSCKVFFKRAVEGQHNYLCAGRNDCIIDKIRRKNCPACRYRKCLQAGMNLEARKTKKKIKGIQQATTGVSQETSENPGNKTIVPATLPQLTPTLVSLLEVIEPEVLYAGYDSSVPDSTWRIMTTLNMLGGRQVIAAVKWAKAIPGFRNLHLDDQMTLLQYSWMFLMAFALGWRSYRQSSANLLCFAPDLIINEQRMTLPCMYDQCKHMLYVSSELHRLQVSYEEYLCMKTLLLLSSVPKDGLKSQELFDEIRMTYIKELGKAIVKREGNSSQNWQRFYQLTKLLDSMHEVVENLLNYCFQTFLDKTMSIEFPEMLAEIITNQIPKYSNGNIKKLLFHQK
Chain of 3',5'-cyclic-AMP phosphodiesterase 4B (Homo sapiens) (Q07343 whole entry, looked up): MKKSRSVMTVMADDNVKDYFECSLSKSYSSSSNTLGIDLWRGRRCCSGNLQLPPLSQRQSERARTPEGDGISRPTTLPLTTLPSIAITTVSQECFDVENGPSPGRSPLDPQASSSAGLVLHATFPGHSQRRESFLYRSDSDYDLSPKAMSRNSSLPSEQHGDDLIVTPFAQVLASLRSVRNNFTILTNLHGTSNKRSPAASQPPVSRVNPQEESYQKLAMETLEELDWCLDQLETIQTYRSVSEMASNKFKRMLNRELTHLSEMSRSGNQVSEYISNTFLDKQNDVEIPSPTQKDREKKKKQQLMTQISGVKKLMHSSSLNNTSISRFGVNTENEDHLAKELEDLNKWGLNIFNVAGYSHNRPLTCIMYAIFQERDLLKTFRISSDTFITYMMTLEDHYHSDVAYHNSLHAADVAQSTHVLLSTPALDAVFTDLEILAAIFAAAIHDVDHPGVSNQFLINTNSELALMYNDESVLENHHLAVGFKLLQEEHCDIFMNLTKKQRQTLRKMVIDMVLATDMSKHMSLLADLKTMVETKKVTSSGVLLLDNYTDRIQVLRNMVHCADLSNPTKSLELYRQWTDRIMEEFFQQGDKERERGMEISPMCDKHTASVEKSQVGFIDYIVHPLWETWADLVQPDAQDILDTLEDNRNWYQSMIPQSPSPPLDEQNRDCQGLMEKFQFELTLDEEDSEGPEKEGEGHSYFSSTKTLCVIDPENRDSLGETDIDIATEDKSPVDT
Chain of Cytochrome P450 2C9 (Homo sapiens) (P11712 whole entry, looked up): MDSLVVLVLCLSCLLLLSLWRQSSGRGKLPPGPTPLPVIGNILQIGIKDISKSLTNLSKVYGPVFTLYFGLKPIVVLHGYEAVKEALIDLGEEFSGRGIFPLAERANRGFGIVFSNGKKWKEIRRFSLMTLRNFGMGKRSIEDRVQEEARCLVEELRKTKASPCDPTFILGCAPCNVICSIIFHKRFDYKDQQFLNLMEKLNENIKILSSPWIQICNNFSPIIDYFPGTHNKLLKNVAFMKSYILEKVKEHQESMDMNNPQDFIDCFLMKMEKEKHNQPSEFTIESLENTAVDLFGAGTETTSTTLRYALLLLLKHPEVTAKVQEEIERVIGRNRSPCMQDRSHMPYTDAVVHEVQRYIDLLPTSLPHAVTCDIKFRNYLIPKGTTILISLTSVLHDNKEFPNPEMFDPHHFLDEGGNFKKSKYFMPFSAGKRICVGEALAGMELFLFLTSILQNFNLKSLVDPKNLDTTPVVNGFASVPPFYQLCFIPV

As for `Cc1cnc(CNc2cc(-c3ccccc3CN(C)C)ncn2)cn1`, the Potency in [1] is over 11.4 µM; in [5], over 46 µM; in assay [6] it was over 46 µM. Further, the activity change, negative = inhibition in assay [2] is 17.7%; in assay [3], -9.03%. For the same molecule, in assay [4], the activity, negative = inhibition was 7.96%. Moreover, the Potency entry in assay [7], in assay [8], in [9], in [10] and in [11] was “inactive” in each case. For the same molecule, the result in [12] was inactive.

As to `CCNc1ncc2nc(-c3cc(F)cc(F)c3)c(=O)n(CCOC)c2n1`, the Potency is over 11.4 µM in assay [1]; 3.16 µM (active) in assay [13]; over 9.22 µM in [5]; over 46 µM in [6]; 0.316 µM (active) in [15]. Moreover, the Potency result in [7], in assay [14], in [9], in [16] and in [11] was “inactive” each time. Moreover, in assay [12], the outcome was inactive.

As for `COc1ccc(Oc2ncc3nc(-c4cn(C)c5ccccc45)c(=O)n(C)c3n2)cc1`, the Potency in [1] is over 11.4 µM; in [5] it was over 9.22 µM; in assay [6] it was over 46 µM. The figures for the activity change, negative = inhibition in assay [2] and in [3] were -24.2% and -8.09%, respectively. The Potency entry in [13], in assay [7], in [8], in assay [17], in assay [14] and in assay [9] was “inactive” in each case. In addition, the Potency entry in assay [10] and in assay [11] was “inactive” throughout. The activity, negative = inhibition in assay [4] is 1.51%. Also, the result in assay [12] was inactive.

For `CC(=O)NCCNc1ncnc2ccc(-c3ccccc3Cl)cc12`, the Potency in assay [1] is over 11.4 µM; in assay [5], over 46 µM; in assay [6], over 46 µM; in [9], 15.8 µM (active); in assay [16], 15.8 µM (active). Also, the activity change, negative = inhibition in assay [3] was -0.746%. In assay [4], the activity, negative = inhibition is -1.74%. The Potency entry in assay [7], in [14] and in [11] was “inactive” in each case. Moreover, the result in assay [12] was inactive.

In the case of `O=c1c(-c2ccc(Cl)cc2)nc2cnc(N3CCNCC3)nc2n1CCc1ccccc1`, the Potency in assay [1] is over 11.4 µM; in [5], over 9.22 µM; in assay [6], over 46 µM. The Potency entry in assay [8], in assay [14], in assay [9] and in assay [16] was “inactive” in each case. Besides, in assay [12], the result was inactive.

For `CN(C)c1ncnc2ccc(-c3ccc4c(c3)OCO4)cc12`, the Potency in [1] is over 11.4 µM; in assay [5] it was over 46 µM; in [6] it was over 46 µM; in [9] it was 0.199 µM (active); in assay [16], 0.158 µM (active). In addition, the activity change, negative = inhibition in assay [3] is -4.71%. Moreover, in [4], the activity, negative = inhibition is 1.73%. Moreover, the Potency entry in assay [7], in assay [8] and in [11] was “inactive” each time. Further, the result in assay [12] was inactive.

Regarding `COc1ncc2nc(-c3cn(C)c4ccccc34)c(=O)n(CCC#N)c2n1`, the Potency in assay [1] is over 11.4 µM; in assay [13], 5.01 µM (active); in [6], over 46 µM; in assay [18], 6.31 µM (active). Also, the activity change, negative = inhibition in [2] was -17.8%; in [3], -2.23%. The activity, negative = inhibition in [4] was -7.24%. The Potency entry in assay [7], in assay [8], in assay [14], in [9], in [10] and in assay [11] was “inactive” each time. Besides, in assay [12], the outcome was inactive.
